# Source: PMC11006913
# Substitutions are numbered along the chain they refer to.
# Columns and labels:
# Assay in all cases: PBM; 200 nM protein, PBS
# Details in all cases: dsDNA, one strand shown
# [1] = molecular target: SHOX (Homo sapiens, UniProt O15266 103-189)
# [2] = molecular target: HOXA2 (Homo sapiens, UniProt O43364 129-215, R185T)
# [3] = molecular target: SHOX (Homo sapiens, UniProt O15266 103-189, R173C)
# [4] = molecular target: HOXA2 (Homo sapiens, UniProt O43364 129-215, R185K)
# HOXA2 (Homo sapiens, UniProt O43364 129-215, R185K), sequence (O43364 129-215 R185K): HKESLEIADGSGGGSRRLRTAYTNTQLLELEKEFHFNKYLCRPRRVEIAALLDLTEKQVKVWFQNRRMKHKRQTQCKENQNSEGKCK
# [5] = molecular target: HOXA2 (Homo sapiens, UniProt O43364 129-215, Y150S)
# HOXA2 (Homo sapiens, UniProt O43364 129-215, Y150S), sequence (O43364 129-215 Y150S): as the sequence (O43364 129-215 R185K) above, with Y22S, K57R counted along it
# [6] = molecular target: HOXA2 (Homo sapiens, UniProt O43364 129-215)
# HOXA2 (Homo sapiens, UniProt O43364 129-215), sequence (O43364 129-215): as the sequence (O43364 129-215 R185K) above, with K57R counted along it
# [7] = molecular target: HOXC9 (Homo sapiens, UniProt P31274 178-260, K195R)
# HOXC9 (Homo sapiens, UniProt P31274 178-260, K195R), sequence (P31274 178-260 K195R): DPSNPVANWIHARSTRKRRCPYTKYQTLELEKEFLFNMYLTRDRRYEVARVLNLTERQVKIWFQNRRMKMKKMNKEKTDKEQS
# [8] = molecular target: HOXC9 (Homo sapiens, UniProt P31274 178-260)
# HOXC9 (Homo sapiens, UniProt P31274 178-260), sequence (P31274 178-260): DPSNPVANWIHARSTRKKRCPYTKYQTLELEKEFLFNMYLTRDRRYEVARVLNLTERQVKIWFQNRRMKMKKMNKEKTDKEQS
# [9] = molecular target: HOXC9 (Homo sapiens, UniProt P31274 178-260, R193K)
# HOXC9 (Homo sapiens, UniProt P31274 178-260, R193K), sequence (P31274 178-260 R193K): as the sequence (P31274 178-260) above, with R16K counted along it
# [10] = molecular target: HOXC9 (Homo sapiens, UniProt P31274 178-260, R222W)
# HOXC9 (Homo sapiens, UniProt P31274 178-260, R222W), sequence (P31274 178-260 R222W): as the sequence (P31274 178-260) above, with R45W counted along it
# [11] = molecular target: T1, PAX4 (Homo sapiens, UniProt O43316 9-242, R200K)
# T1 sequence: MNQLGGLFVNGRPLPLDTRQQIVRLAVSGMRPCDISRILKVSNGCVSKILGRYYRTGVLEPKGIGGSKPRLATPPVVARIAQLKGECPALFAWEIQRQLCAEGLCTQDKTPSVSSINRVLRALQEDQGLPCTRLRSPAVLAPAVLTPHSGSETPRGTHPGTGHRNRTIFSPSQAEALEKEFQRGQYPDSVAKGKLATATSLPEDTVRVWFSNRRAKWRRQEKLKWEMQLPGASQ
# [12] = molecular target: T2, PAX4 (Homo sapiens, UniProt O43316 9-242)
# T2 sequence: T1 sequence with K192R
# [13] = molecular target: T3, PAX4 (Homo sapiens, UniProt O43316 9-242, R200Q)
# T3 sequence: T1 sequence with K192Q
# [14] = molecular target: T4, PAX4 (Homo sapiens, UniProt O43316 9-242, F177V)
# T4 sequence: T1 sequence with F169V, K192R
# [15] = molecular target: T5, PAX4 (Homo sapiens, UniProt O43316 9-242, F177Y)
# T5 sequence: T1 sequence with F169Y, K192R
# [16] = molecular target: T6, PAX4 (Homo sapiens, UniProt O43316 9-242, R227W)
# T6 sequence: T1 sequence with K192R, R219W
# [17] = molecular target: ALX4 (Homo sapiens, UniProt Q9H161 200-286)
# ALX4 (Homo sapiens, UniProt Q9H161 200-286), sequence (Q9H161 200-286): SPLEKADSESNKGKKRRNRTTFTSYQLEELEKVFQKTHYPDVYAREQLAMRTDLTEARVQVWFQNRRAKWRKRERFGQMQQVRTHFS
# [18] = molecular target: PRRX1 (Homo sapiens, UniProt P54821 80-166, F113S)
# PRRX1 (Homo sapiens, UniProt P54821 80-166, F113S), sequence (P54821 80-166 F113S): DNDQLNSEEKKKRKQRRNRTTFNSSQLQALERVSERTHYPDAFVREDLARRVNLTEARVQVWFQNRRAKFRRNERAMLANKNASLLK
# [19] = molecular target: ALX4 (Homo sapiens, UniProt Q9H161 200-286, Q225E)
# ALX4 (Homo sapiens, UniProt Q9H161 200-286, Q225E), sequence (Q9H161 200-286 Q225E): as the sequence (Q9H161 200-286) above, with Q26E counted along it
# [20] = molecular target: ALX1 (Homo sapiens, UniProt Q15699 118-204, L144V)
# ALX1 (Homo sapiens, UniProt Q15699 118-204, L144V), sequence (Q15699 118-204 L144V): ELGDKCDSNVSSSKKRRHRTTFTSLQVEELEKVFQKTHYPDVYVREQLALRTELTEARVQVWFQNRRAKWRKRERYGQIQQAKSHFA
# [21] = molecular target: ALX3 (Homo sapiens, UniProt O95076 139-225, N203Q)
# ALX3 (Homo sapiens, UniProt O95076 139-225, N203Q), sequence (O95076 139-225 N203Q): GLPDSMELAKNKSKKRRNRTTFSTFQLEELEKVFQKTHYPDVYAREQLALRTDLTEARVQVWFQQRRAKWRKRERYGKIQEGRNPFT
# [22] = molecular target: ALX1 (Homo sapiens, UniProt Q15699 118-204, L144R)
# ALX1 (Homo sapiens, UniProt Q15699 118-204, L144R), sequence (Q15699 118-204 L144R): as the sequence (Q15699 118-204 L144V) above, with V27R counted along it
# [23] = molecular target: ALX3 (Homo sapiens, UniProt O95076 139-225)
# ALX3 (Homo sapiens, UniProt O95076 139-225), sequence (O95076 139-225): as the sequence (O95076 139-225 N203Q) above, with Q65N counted along it
# [24] = molecular target: PROP1 (Homo sapiens, UniProt O75360 56-141)
# PROP1 (Homo sapiens, UniProt O75360 56-141), sequence (O75360 56-141): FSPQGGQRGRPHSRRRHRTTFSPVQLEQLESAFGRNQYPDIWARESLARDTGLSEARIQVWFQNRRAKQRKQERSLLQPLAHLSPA
# [25] = molecular target: PROP1 (Homo sapiens, UniProt O75360 56-141, R99H)
# PROP1 (Homo sapiens, UniProt O75360 56-141, R99H), sequence (O75360 56-141 R99H): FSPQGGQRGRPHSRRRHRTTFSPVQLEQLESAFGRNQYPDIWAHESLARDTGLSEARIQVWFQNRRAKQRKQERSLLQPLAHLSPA
# [26] = molecular target: ALX3 (Homo sapiens, UniProt O95076 139-225, L168Q)
# ALX3 (Homo sapiens, UniProt O95076 139-225, L168Q), sequence (O95076 139-225 L168Q): as the sequence (O95076 139-225 N203Q) above, with L30Q, Q65N counted along it
# [27] = molecular target: ALX3 (Homo sapiens, UniProt O95076 139-225, L168V)
# ALX3 (Homo sapiens, UniProt O95076 139-225, L168V), sequence (O95076 139-225 L168V): as the sequence (O95076 139-225 N203Q) above, with L30V, Q65N counted along it
# [28] = molecular target: PROP1 (Homo sapiens, UniProt O75360 56-141, F88S)
# PROP1 (Homo sapiens, UniProt O75360 56-141, F88S), sequence (O75360 56-141 F88S): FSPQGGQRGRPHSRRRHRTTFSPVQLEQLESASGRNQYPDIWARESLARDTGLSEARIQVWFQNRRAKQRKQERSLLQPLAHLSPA
# [29] = molecular target: ALX1 (Homo sapiens, UniProt Q15699 118-204)
# ALX1 (Homo sapiens, UniProt Q15699 118-204), sequence (Q15699 118-204): as the sequence (Q15699 118-204 L144V) above, with V27L counted along it
# [30] = molecular target: ALX3 (Homo sapiens, UniProt O95076 139-225, N203S)
# ALX3 (Homo sapiens, UniProt O95076 139-225, N203S), sequence (O95076 139-225 N203S): as the sequence (O95076 139-225 N203Q) above, with Q65S counted along it
# [31] = molecular target: PRRX1 (Homo sapiens, UniProt P54821 80-166)
# PRRX1 (Homo sapiens, UniProt P54821 80-166), sequence (P54821 80-166): as the sequence (P54821 80-166 F113S) above, with S34F counted along it
# [32] = molecular target: HOXB6 (Homo sapiens, UniProt P17509 132-218, K202E)
# HOXB6 (Homo sapiens, UniProt P17509 132-218, K202E), sequence (P17509 132-218 K202E): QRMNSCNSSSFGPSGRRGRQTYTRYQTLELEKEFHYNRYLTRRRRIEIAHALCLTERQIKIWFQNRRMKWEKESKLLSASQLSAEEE
# [33] = molecular target: HOXB6 (Homo sapiens, UniProt P17509 132-218)
# HOXB6 (Homo sapiens, UniProt P17509 132-218), sequence (P17509 132-218): as the sequence (P17509 132-218 K202E) above, with E71K counted along it
# [34] = molecular target: MSX2 (Homo sapiens, UniProt P35548 130-214, R199I)
# MSX2 (Homo sapiens, UniProt P35548 130-214, R199I), sequence (P35548 130-214 R199I): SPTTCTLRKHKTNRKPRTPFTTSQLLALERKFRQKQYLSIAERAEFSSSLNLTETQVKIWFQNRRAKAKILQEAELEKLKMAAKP
# [35] = molecular target: MSX2 (Homo sapiens, UniProt P35548 130-214)
# MSX2 (Homo sapiens, UniProt P35548 130-214), sequence (P35548 130-214): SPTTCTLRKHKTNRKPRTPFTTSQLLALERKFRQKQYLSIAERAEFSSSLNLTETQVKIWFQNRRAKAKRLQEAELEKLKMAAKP
# [36] = molecular target: MSX2 (Homo sapiens, UniProt P35548 130-214, F161Y)
# MSX2 (Homo sapiens, UniProt P35548 130-214, F161Y), sequence (P35548 130-214 F161Y): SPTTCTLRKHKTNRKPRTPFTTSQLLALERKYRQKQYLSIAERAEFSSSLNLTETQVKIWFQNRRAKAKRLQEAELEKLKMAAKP
# [37] = molecular target: HOXC10 (Homo sapiens, UniProt Q9NYD6 254-340)
# HOXC10 (Homo sapiens, UniProt Q9NYD6 254-340), sequence (Q9NYD6 254-340): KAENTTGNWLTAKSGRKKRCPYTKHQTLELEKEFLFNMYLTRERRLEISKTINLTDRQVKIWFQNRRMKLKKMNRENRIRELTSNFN
# [38] = molecular target: HOXC10 (Homo sapiens, UniProt Q9NYD6 254-340, K271E)
# HOXC10 (Homo sapiens, UniProt Q9NYD6 254-340, K271E), sequence (Q9NYD6 254-340 K271E): as the sequence (Q9NYD6 254-340) above, with K18E counted along it
# SHOX (Homo sapiens, UniProt O15266 103-189), sequence (O15266 103-189): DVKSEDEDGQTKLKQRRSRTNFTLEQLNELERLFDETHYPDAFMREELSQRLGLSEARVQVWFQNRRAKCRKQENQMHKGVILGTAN
# SHOX (Homo sapiens, UniProt O15266 103-189, R173C), sequence (O15266 103-189 R173C): as the sequence (O15266 103-189) above, with R71C counted along it
# HOXA2 (Homo sapiens, UniProt O43364 129-215, R185T), sequence (O43364 129-215 R185T): as the sequence (O43364 129-215 R185K) above, with K57T counted along it
sequence,measurement,setting,value
CCTTGCCC,binding signal,[1],"7.09 upbm affinity estimate (log intensity, higher = more binding, comparable within an allelic series)"
same,binding signal,[2],"7.28 upbm affinity estimate (log intensity, higher = more binding, comparable within an allelic series)"
same,binding signal,[3],"7.14 upbm affinity estimate (log intensity, higher = more binding, comparable within an allelic series)"
same,binding signal,[4],"10.4 upbm affinity estimate (log intensity, higher = more binding, comparable within an allelic series)"
same,binding signal,[5],"10.4 upbm affinity estimate (log intensity, higher = more binding, comparable within an allelic series)"
same,binding signal,[6],"7.27 upbm affinity estimate (log intensity, higher = more binding, comparable within an allelic series)"
CGCAGTGC,binding signal,[1],"7.16 upbm affinity estimate (log intensity, higher = more binding, comparable within an allelic series)"
same,binding signal,[7],"9.74 upbm affinity estimate (log intensity, higher = more binding, comparable within an allelic series)"
same,binding signal,[8],"9.67 upbm affinity estimate (log intensity, higher = more binding, comparable within an allelic series)"
same,binding signal,[3],"7.23 upbm affinity estimate (log intensity, higher = more binding, comparable within an allelic series)"
same,binding signal,[9],"9.78 upbm affinity estimate (log intensity, higher = more binding, comparable within an allelic series)"
same,binding signal,[10],"9.73 upbm affinity estimate (log intensity, higher = more binding, comparable within an allelic series)"
CGCCTCCC,binding signal,[1],"7 upbm affinity estimate (log intensity, higher = more binding, comparable within an allelic series)"
same,binding signal,[11],"9.2 upbm affinity estimate (log intensity, higher = more binding, comparable within an allelic series)"
same,binding signal,[12],"9.23 upbm affinity estimate (log intensity, higher = more binding, comparable within an allelic series)"
same,binding signal,[13],"9.17 upbm affinity estimate (log intensity, higher = more binding, comparable within an allelic series)"
same,binding signal,[3],"6.98 upbm affinity estimate (log intensity, higher = more binding, comparable within an allelic series)"
same,binding signal,[14],"9.03 upbm affinity estimate (log intensity, higher = more binding, comparable within an allelic series)"
same,binding signal,[15],"9.1 upbm affinity estimate (log intensity, higher = more binding, comparable within an allelic series)"
same,binding signal,[16],"9.17 upbm affinity estimate (log intensity, higher = more binding, comparable within an allelic series)"
CTAATTTA,binding signal,[1],"11.5 upbm affinity estimate (log intensity, higher = more binding, comparable within an allelic series)"
same,binding signal,[17],"13.7 upbm affinity estimate (log intensity, higher = more binding, comparable within an allelic series)"
same,binding signal,[11],"11.7 upbm affinity estimate (log intensity, higher = more binding, comparable within an allelic series)"
same,binding signal,[18],"11.1 upbm affinity estimate (log intensity, higher = more binding, comparable within an allelic series)"
same,binding signal,[12],"12.3 upbm affinity estimate (log intensity, higher = more binding, comparable within an allelic series)"
same,binding signal,[19],"12.6 upbm affinity estimate (log intensity, higher = more binding, comparable within an allelic series)"
same,binding signal,[20],"11.4 upbm affinity estimate (log intensity, higher = more binding, comparable within an allelic series)"
same,binding signal,[21],"8.44 upbm affinity estimate (log intensity, higher = more binding, comparable within an allelic series)"
same,binding signal,[13],"11.9 upbm affinity estimate (log intensity, higher = more binding, comparable within an allelic series)"
same,binding signal,[3],"9.2 upbm affinity estimate (log intensity, higher = more binding, comparable within an allelic series)"
same,binding signal,[22],"11.1 upbm affinity estimate (log intensity, higher = more binding, comparable within an allelic series)"
same,binding signal,[14],"10.6 upbm affinity estimate (log intensity, higher = more binding, comparable within an allelic series)"
same,binding signal,[23],"12.3 upbm affinity estimate (log intensity, higher = more binding, comparable within an allelic series)"
same,binding signal,[15],"11 upbm affinity estimate (log intensity, higher = more binding, comparable within an allelic series)"
same,binding signal,[24],"11 upbm affinity estimate (log intensity, higher = more binding, comparable within an allelic series)"
same,binding signal,[25],"10.8 upbm affinity estimate (log intensity, higher = more binding, comparable within an allelic series)"
same,binding signal,[26],"10.2 upbm affinity estimate (log intensity, higher = more binding, comparable within an allelic series)"
same,binding signal,[27],"9.6 upbm affinity estimate (log intensity, higher = more binding, comparable within an allelic series)"
same,binding signal,[28],"7.64 upbm affinity estimate (log intensity, higher = more binding, comparable within an allelic series)"
same,binding signal,[16],"11 upbm affinity estimate (log intensity, higher = more binding, comparable within an allelic series)"
same,binding signal,[29],"12.1 upbm affinity estimate (log intensity, higher = more binding, comparable within an allelic series)"
same,binding signal,[30],"8.54 upbm affinity estimate (log intensity, higher = more binding, comparable within an allelic series)"
same,binding signal,[31],"13.3 upbm affinity estimate (log intensity, higher = more binding, comparable within an allelic series)"
GCAGAGCC,binding signal,[1],"7.11 upbm affinity estimate (log intensity, higher = more binding, comparable within an allelic series)"
same,binding signal,[32],"8.95 upbm affinity estimate (log intensity, higher = more binding, comparable within an allelic series)"
same,binding signal,[3],"7.16 upbm affinity estimate (log intensity, higher = more binding, comparable within an allelic series)"
same,binding signal,[33],"8.72 upbm affinity estimate (log intensity, higher = more binding, comparable within an allelic series)"
CGGGGGGC,binding signal,[1],"7.33 upbm affinity estimate (log intensity, higher = more binding, comparable within an allelic series)"
same,binding signal,[11],"9.22 upbm affinity estimate (log intensity, higher = more binding, comparable within an allelic series)"
same,binding signal,[12],"9.41 upbm affinity estimate (log intensity, higher = more binding, comparable within an allelic series)"
same,binding signal,[34],"9.61 upbm affinity estimate (log intensity, higher = more binding, comparable within an allelic series)"
same,binding signal,[13],"9.12 upbm affinity estimate (log intensity, higher = more binding, comparable within an allelic series)"
same,binding signal,[3],"7 upbm affinity estimate (log intensity, higher = more binding, comparable within an allelic series)"
same,binding signal,[14],"8.99 upbm affinity estimate (log intensity, higher = more binding, comparable within an allelic series)"
same,binding signal,[35],"9.76 upbm affinity estimate (log intensity, higher = more binding, comparable within an allelic series)"
same,binding signal,[15],"9.11 upbm affinity estimate (log intensity, higher = more binding, comparable within an allelic series)"
same,binding signal,[36],"9.77 upbm affinity estimate (log intensity, higher = more binding, comparable within an allelic series)"
same,binding signal,[16],"9.12 upbm affinity estimate (log intensity, higher = more binding, comparable within an allelic series)"
ACCGGCTG,binding signal,[1],"7.1 upbm affinity estimate (log intensity, higher = more binding, comparable within an allelic series)"
same,binding signal,[34],"9.47 upbm affinity estimate (log intensity, higher = more binding, comparable within an allelic series)"
same,binding signal,[3],"7.13 upbm affinity estimate (log intensity, higher = more binding, comparable within an allelic series)"
same,binding signal,[35],"9.51 upbm affinity estimate (log intensity, higher = more binding, comparable within an allelic series)"
same,binding signal,[36],"9.53 upbm affinity estimate (log intensity, higher = more binding, comparable within an allelic series)"
GGCGCGAA,binding signal,[1],"7.15 upbm affinity estimate (log intensity, higher = more binding, comparable within an allelic series)"
same,binding signal,[37],"10.1 upbm affinity estimate (log intensity, higher = more binding, comparable within an allelic series)"
same,binding signal,[3],"7.19 upbm affinity estimate (log intensity, higher = more binding, comparable within an allelic series)"
same,binding signal,[38],"10.1 upbm affinity estimate (log intensity, higher = more binding, comparable within an allelic series)"
